Data on 40 molecules can be found in PubChem BioAssay AID2653 (National Center for Advancing Translational Sciences (NCATS), 2010).

The structures appear in SMILES notation. Records with an inconclusive call do not appear. Unmarked numbers belong to inactive results. Calls follow the shape of the dose curve; as a rule, active = well fitted curve in the direction sought with a large enough effect; inconclusive = small, poorly fitted or top-dose-only effect, or another doubt; inactive = no such curve, though single readings can be large or run the other way.

This experiment can be described thus: Secondary Assay for Activators of Human Pyruvate Kinase M2 isoform - Cell Titer Glo Cytotoxicity for Probe SAR. Also: % of control where 0% means no effect. To be noted: HeLa viability, CellTiter-Glo ATP luminescence, 24 h; series mostly up to 58.2 µM; activity change, negative = cytotoxicity: at the top concentration. On the procedure: NIH Chemical Genomics Center [NCGC]
Matthew G. Vander Heiden, M.D., Ph.D. [Harvard Medical School, 77 Avenue Louis Pasteur, Boston, MA 02115]
We have identified a series of activators of the M2 isoform of human pyruvate kinase. The assay described here examines the cytotoxicity of these compounds by measuring the total ATP content of Hela cells after 24 hrs of exposure to compound.
500 Hela cells/ 4ul in media (DMEM with high glucose, 10% FBS, 1x Pen Strep, 1x NEAA) were dispensed into a white solid 1536-microwell plate with a Thermo Multidrop. The plates were incubated at 37 degrees Celsius for 24 hours. The cells were then treated with compounds using the Kalypsys pin tool, delivering 23 nl of test compounds and the control doxorubicin. The plates were then incubated for an additional 24 hours at 37 degrees C after which 4 ul of Promega Cell-Titer Glo was dispensed using the Thermo Multidrop. The plates were incubated at room temperature for 10 min before reading luminescence on the Perkin Elmer ViewLux with images collected with 2x binning and a 5 sec exposure time.
A general note: In ATP-based viability assays light output follows the ATP content of the culture.
For `O=C1c2ccccc2C(=O)N1c1ccc2ncccc2c1`, the “activity change, negative = cytotoxicity” value was -4.32%.

On to `O=C1CCc2cc(S(=O)(=O)Nc3ccccc3Cl)ccc2N1`, for which the “activity change, negative = cytotoxicity” value was -10.2%.

As to `CC(=O)N1CCCc2cc(S(=O)(=O)Nc3ccc(C)c(C)c3)ccc21`, the “activity change, negative = cytotoxicity” value is -8.97%.

Consider `Cc1ccc(Cl)cc1NS(=O)(=O)c1cc2c(cc1Cl)CCC(=O)N2`, for which the “activity change, negative = cytotoxicity” value was -25.3%.

Take `Cc1ccc(-c2nc3cnccn3c2Nc2ccc(C(C)C)cc2)o1`: the “activity change, negative = cytotoxicity” value is -17.3%.

Consider `Cc1ccc(-c2nc3ccccn3c2Nc2ccccc2C)o1`, for which the “activity change, negative = cytotoxicity” value was -15.4%.

For the molecule `Cc1ccc(Nc2c(-c3ccsc3)nc3cccc(C)n23)cc1`, the “activity change, negative = cytotoxicity” value was -15.9%.

For `O=C1c2ccccc2C(=O)N1c1nccs1`, the “activity change, negative = cytotoxicity” value is -15.3%.

For `CN(C)c1cccc(S(=O)(=O)N2CCCN(S(=O)(=O)c3ccc4c(c3)OCCO4)CC2)c1`, the “activity change, negative = cytotoxicity” value is -21.2%.

In the case of `Cc1nc(-c2ccc(S(=O)(=O)Nc3ccc(C)c(C)c3)s2)cs1`, the “activity change, negative = cytotoxicity” value was -17.5%.

Take `O=S1(=O)N=C(Oc2ccccc2Cl)c2ccccc21`: the “activity change, negative = cytotoxicity” value was -12.1%.

With `CNc1cc2c(cc1S(=O)(=O)Nc1ccc(C)c(C)c1)CCC(=O)N2`, the “activity change, negative = cytotoxicity” value was -25.8%.

As to `Cc1ccc(NS(=O)(=O)c2cc3c(cc2/C=C/c2ccccc2)NC(=O)CO3)cc1C`, the “activity change, negative = cytotoxicity” value is -22.7%.

With `O=C1c2ccccc2C(=O)N1c1cccc2ccncc12`, the “activity change, negative = cytotoxicity” value is 0.305%.

Regarding `O=C1CCc2cc(S(=O)(=O)NCc3ccccc3)ccc2N1`, the “activity change, negative = cytotoxicity” value is -12.7%.

As for `Cc1ccc(NS(=O)(=O)c2cc3c(cc2-c2cn[nH]c2)NC(=O)CO3)cc1C`, the “activity change, negative = cytotoxicity” value was -2.65%.

With `O=C1c2ccccc2C(=O)N1c1cnc2ccccc2c1`, the “activity change, negative = cytotoxicity” value was 0.801%.

On to `Cc1ccc(OC2=NS(=O)(=O)c3ccccc32)cc1`, for which the “activity change, negative = cytotoxicity” value is 5.54%.

For the molecule `Cc1ccc(N[S+](=O)([O-])c2cc3c(cc2CCc2ccccc2)NC(=O)CO3)cc1C`, the “activity change, negative = cytotoxicity” value is -10.3%.

Turning to `Cc1ccc(NS(=O)(=O)c2cc3c(cc2Cl)NC(=O)C3)cc1C`, the “activity change, negative = cytotoxicity” value was -14.7%.

Regarding `O=C1CCc2cc(S(=O)(=O)Nc3ccccn3)ccc2N1`, the “activity change, negative = cytotoxicity” value is -2.99%.

For the molecule `O=C1c2ccccc2C(=O)N1c1cccc(Cl)c1`, the “activity change, negative = cytotoxicity” value was -21.7%.

On to `Cc1ccc(NS(=O)(=O)c2ccc3c(c2)CCC(C)(C)O3)cc1C`, for which the “activity change, negative = cytotoxicity” value is -9.19%.

Turning to `Cc1ccc(NS(=O)(=O)c2ccc(Cl)cc2)cc1C`, the “activity change, negative = cytotoxicity” value was -4.87%.

Consider `Cc1ccc(NS(=O)(=O)c2cc3c(cc2N2CCC2)NC(=O)CC3)cc1C`, for which the “activity change, negative = cytotoxicity” value is -23.9%.

On to `Cc1ccccc1NS(=O)(=O)c1ccc2c(c1)CCC(=O)N2`, for which the “activity change, negative = cytotoxicity” value is -15.2%.

`O=C1CCc2cc(S(=O)(=O)Nc3ccncc3)ccc2N1`: the “activity change, negative = cytotoxicity” value was -16.1%.

In the case of `O=C1CCc2cc(S(=O)(=O)Nc3ccccc3-c3ccccc3)ccc2N1`, the “activity change, negative = cytotoxicity” value was -19.6%.

Take `O=C1CCc2cc(S(=O)(=O)Nc3cccc(C(F)(F)F)c3)ccc2N1`: the “activity change, negative = cytotoxicity” value is -44.3%.

In the case of `O=C1CCc2cc(S(=O)(=O)Nc3ccc(F)cc3)ccc2N1`, the “activity change, negative = cytotoxicity” value is -16.1%.

Regarding `N#Cc1cccc(NS(=O)(=O)c2ccc3c(c2)CCC(=O)N3)c1`, the “activity change, negative = cytotoxicity” value was 6.98%.

Take `Cc1cc(NS(=O)(=O)c2ccc3c(c2)CCC(=O)N3)ccc1F`: the “activity change, negative = cytotoxicity” value is -7.09%.

On to `Cc1ccc2nc(-c3ccc(C)o3)c(Nc3ccc(Cl)cc3)n2c1`, for which the “activity change, negative = cytotoxicity” value was -21.4%.

Take `CN=c1nc(-c2ccccc2)n(-c2ccccc2)s1`: the “activity change, negative = cytotoxicity” value was -22.6%.

`Cc1ccc(NS(=O)(=O)c2cc3c(cc2Cl)CCC(=O)N3)cc1Cl`: the “activity change, negative = cytotoxicity” value was -21.2%.

Consider `Cc1ccc(NS(=O)(=O)c2cc3c(cc2-c2ccccc2)NC(=O)CO3)cc1C`, for which the “activity change, negative = cytotoxicity” value was -9.62%.

For the molecule `COc1ccc(Nc2c(-c3ccc(C)o3)nc3ccccn23)cc1`, the “activity change, negative = cytotoxicity” value is -10.2%.

Regarding `O=C1CCc2cc(S(=O)(=O)Nc3ccccc3F)ccc2N1`, the “activity change, negative = cytotoxicity” value was -28.6%.

Consider `O=C1c2ccccc2C(=O)N1c1ccc2ccccc2n1`, for which the “activity change, negative = cytotoxicity” value was -23.5%.

For the molecule `Cc1ccc2nc(-c3ccc(C)o3)c(Nc3ccc4c(c3)OCO4)n2c1`, the “activity change, negative = cytotoxicity” value was -28.6%.
